Several values for one entry are separate records, joined by “and”; a condition that tells them apart may be missing. Equal entries are not always repeated. Some compounds were tested as several samples or in several runs, with calls that do not always agree. Activity calls are given as the source filed them. The calls were made as follows: active = hit-call score of the fitted dose curve at least 0.9, where 1 is the maximum; inactive = score below 0.9.
Experiment: ATG_TCF_b_cat_CIS: Attagene CIS-FACTORIAL HepG2 Assay for human T-Cell-Factor with beta-catenin (TCF/b-cat) (AID 2282965)
Conditions: HepG2 TCF/beta-catenin cis-reporter transcription, actives raise or lower the signal
Protocol: ATG_CIS is a cell-based, multiplexed-readout assay that uses HepG2, a human liver cell line, with measurements taken at 24 hours after chemical dosing in a 24-well plate.ATG_TCF_b_cat_CIS is one of 52 assay component(s) measured or calculated from the ATG_CIS assay. It is designed to make measurements of mRNA induction, a form of inducible reporter, as detected with fluorescence intensity signals by Reverse transcription polymerase chain reaction (RT-PCR) and Capillary electrophoresis technology.Data from the assay component ATG_TCF_b_cat_CIS was analyzed into 1 assay endpoint. This assay endpoint, ATG_TCF_b_cat_CIS, was analyzed with bidirectional fitting relative to DMSO as the negative control and baseline of activity. Using a type of inducible reporter, measures of mRNA for gain or loss-of-signal activity can be used to understand the reporter gene at the transcription factor-level as they relate to the gene TCF7 and TCF7L2 and LEF1 and TCF7L1. Furthermore, this assay endpoint can be referred to as a primary readout, because this assay has produced multiple assay endpoints where this one serves a reporter gene function. To generalize the intended target to other relatable targets, this assay endpoint is annotated to the dna binding intended target family, where the subfamily is HMG box protein.
Human liver HepG2 cells are transiently transfected with multiple reporter transcription units (MRTUs) in 6-well plates using FuGene 6 reagent (Roche; 3 ml FuGene/1 mg DNA). The MRTU constructs are regulated by a cis-regulating element (promoter). […] A major difference between the CIS and TRANS system is that in CIS activities of endogenous TFs are measured, whereas the TRANS assay evaluates changes in activities of exogenous, chimeric NR-Gal4 proteins. […] At the end of 24 hour incubation, total RNA was isolated using TriZol reagent (Invitrogen). The isolated RNA is then reverse-transcribed using oligo(dT) primer and Mo-MLV reverse transcriptase (Invitrogen) with DNAse I (Ambion) treatment for 30 min. The one-tenth of the produced cDNA was amplified by PCR using Taq DNA polymerase (Invitrogen) and two reporter sequence-specific primers. The PCR products were fluorescently labeled by primer extension with 6-arboxyfluorescein (6-FAM) 5'-labeled reporter sequence-specific primer (2 min at 95 C, 20 s at 68 C and 10 min at 72 C) and these products were digested with 5U of HpaI (New England Biolabs) for 2h at 37 C. The fragments were purified using Qiaquick PCR columns (Qiagen), analyzed on an ABI 3130xL genetic analyzer (Applied Biosystems) with peak positions identified by using a set of X-rhodamine (ROX)-labeled MapMarker1000 molecular weight standards (BioVentures). The raw capillary electrophoresis data was processed using Attagraph software (Attagene).

Structure (SMILES) | outcome | AC50
Cc1cccc(O)c1 | inactive | 
CCOC(=O)CCCCCCCCC(=O)OCC | inactive | 
C=C(C)C(=O)OCCC[Si](OC)(OC)OC | inactive | 
COc1ccc(N)c(C)c1 |  | 169 µM (active)
C/C=C(\C)C(=O)OC/C=C(\C)CCC=C(C)C | inactive | 
COc1ccccc1NC(=O)CC(C)=O | inactive | 
COc1ccc(OC)cc1 | inactive | 
C=C(C)C(=O)OCCOCCOC(=O)C(=C)C | inactive | 
CCC(C)(C)C1CCC(=O)CC1 | inactive | 
OC[C@@H](O)[C@H](O)[C@@H](O)[C@@H](O)CO | inactive | 
O=Cc1ccccc1O | inactive | 
CCCCC(CC)COCCO (stereo not given) | inactive | 
CC(=O)C1=C(C)[C@@H]2C[C@@]3(C1)[C@H](C)CC[C@H]3C2(C)C |  | 77.7 µM (active)
CC(C)N1C(=O)c2ccccc2C1=O | inactive | 
CCCCCCCCCO | inactive | 
O=C(O)c1ccc(C(=O)O)c(C(=O)O)c1 | inactive | 
CC(=O)c1ccc2ccccc2c1 | inactive | 
C=C1CC/C=C(\C)CC[C@@H]2[C@@H]1CC2(C)C | inactive | 
CCO[Si](CC)(OCC)OCC |  | 173 µM (active)
CC1=C(C=O)C(C)(C)CCC1 | inactive | 

Structure (SMILES) | outcome | AC50
CC(=O)CC(=O)N(C)C | inactive | 
COC(=O)c1cccc(C(=O)OC)c1 | inactive | 
CC(=O)c1cccnc1 | inactive | 
CC(=O)c1ccc(C)cc1 | inactive | 
c1coc(CNc2ncnc3nc[nH]c23)c1 | inactive | 
CC1=CC[C@@H](C(C)(C)O)CC1 | inactive | 
CC/C=C\CCOC(=O)C(C)C | inactive | 
CCCCCCCCCCO[C@@H]1O[C@H](CO)[C@@H](O)[C@H](O)[C@H]1O | inactive | 
CCC(=O)OC/C=C(\C)CCC=C(C)C | inactive | 
COC(=O)C(C)Oc1ccc(Oc2ncc(C(F)(F)F)cc2Cl)cc1 (stereo not given) | inactive | 
C=CC(C)(CCC=C(C)C)OC(=O)CC (stereo not given) | inactive | 
CCCc1ccc(O)cc1 | inactive | 
CCCCCC#CC(=O)OC | inactive | 
CC1=CC(C)C(C=O)C(C)C1 (stereo not given) (tested in a mixture with another compound) | inactive | 
C#C[C@]1(O)CC[C@H]2[C@@H]3CCc4cc(O)ccc4[C@H]3CC[C@@]21C | inactive | 19.2 µM (active) and 19.8 µM (active)
S=c1[nH][nH]c(=S)s1 | inactive | 
CC(=O)Nc1cc(S(=O)(=O)O)cc2cc(S(=O)(=O)O)c(N=Nc3ccccc3)c(O)c12 | inactive | 
NC(=O)c1cnccn1 | inactive | 
CC1=CCC(C(C)C)=CC1 | inactive | 

From PubChem BioAssay (EPA / NIEHS)
